Assay results from PubChem BioAssay AID1508601 (ICCB-Longwood Screening Facility, Harvard Medical School, 2020).
Values joined by “and” are separate entries in the source; they are usually repeats but may differ in a detail not shown here. Equal values may be shown once. The campaign covered roughly 5,700 compounds. About 85 (1%) were called active. Rule as the data show it: active = p53-positive nuclei above about 36% (passing the limit was not always enough); inactive = the rest. This excerpt belongs to a sample that is enriched for actives. A structure can be active in one record and inactive in another.

Assays:
[1] = p53 stabilisation in HPV-positive human cells, imaging, p53-positive nuclei imaging, 24 h, 48 h (AID 1508601); settings: 24/48 h
[2] = molecular target: Cellular tumor antigen p53 (Homo sapiens) (UniProt P04637); experiment: as above; settings: 24/48 h, stronger effect = higher value
[3] = measured here: cell number at 24 h, Library stock concentration: 3.33 mM
[4] = measured here: cell number at 24 h, Library stock concentration: 10 mM
[5] = measured here: cell number at 48 h, Library stock concentration: 3.33 mM
[6] = measured here: cell number at 48 h, Library stock concentration: 10 mM
[7] = Library stock concentration: 3.33 mM
[8] = Library stock concentration: 10 mM
[9] = measured here: p53 positive nuclei at 24 h, Library stock concentration: 3.33 mM
[10] = measured here: p53 positive nuclei at 24 h, Library stock concentration: 10 mM
[11] = measured here: cell number at 24 h, concentration not given here
[12] = measured here: cell number at 48 h, concentration not given here
[13] = measured here: p53 positive nuclei at 24 h, concentration not given here

Cellular tumor antigen p53 (Homo sapiens), sequence (P04637 whole entry, looked up): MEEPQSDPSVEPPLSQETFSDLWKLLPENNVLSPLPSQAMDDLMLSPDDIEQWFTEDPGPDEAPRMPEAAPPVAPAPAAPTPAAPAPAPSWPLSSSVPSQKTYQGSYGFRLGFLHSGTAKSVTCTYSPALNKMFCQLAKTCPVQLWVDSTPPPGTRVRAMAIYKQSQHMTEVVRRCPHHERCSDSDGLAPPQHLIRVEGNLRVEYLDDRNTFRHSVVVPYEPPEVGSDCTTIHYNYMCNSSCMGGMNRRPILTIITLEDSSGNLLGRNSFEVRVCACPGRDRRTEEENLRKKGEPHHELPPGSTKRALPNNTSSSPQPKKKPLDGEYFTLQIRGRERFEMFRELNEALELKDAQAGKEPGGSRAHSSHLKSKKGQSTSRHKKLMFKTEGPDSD

For `Cc1cc(OCCCS(C)(=O)=O)cc(C)c1-c1cccc(COc2ccc3c(c2)OCC3CC(=O)O)c1` (stereo unspecified), the nuclei count, normalised ([1]; measured here: cell number at 24 h, Library stock concentration: 46 uM) was 101%, the nuclei count, normalised ([1]; measured here: cell number at 24 h, Library stock concentration: 278 uM) was 107% and the nuclei count, normalised ([1]; measured here: cell number at 24 h, Library stock concentration: 1.67 mM) was 104%. The nuclei count, normalised [1, 3] was 125%, the nuclei count, normalised [1, 4] was 103% and the nuclei count, normalised ([1]; measured here: cell number at 48 h, Library stock concentration: 46 uM) was 105%. It also gave a nuclei count, normalised ([1]; measured here: cell number at 48 h, Library stock concentration: 278 uM) of 104%, a nuclei count, normalised ([1]; measured here: cell number at 48 h, Library stock concentration: 1.67 mM) of 104% and a nuclei count, normalised [1, 5] of 119%. For the same molecule, the nuclei count, normalised [1, 6] was 103%, the p53-positive nuclei, normalised ([2]; Library stock concentration: 46 uM) was -0.0206% (inactive) and the p53-positive nuclei, normalised ([2]; Library stock concentration: 278 uM) was -0.0568% (inactive). The p53-positive nuclei, normalised ([2]; Library stock concentration: 1.67 mM) was -0.0557% (inactive), the p53-positive nuclei, normalised [2, 7] was -0.149% (inactive) and the p53-positive nuclei, normalised [2, 8] was 0.322% (inactive). The p53-positive nuclei, normalised ([2]; measured here: p53 positive nuclei at 24 h, Library stock concentration: 46 uM) was -0.152%, the p53-positive nuclei, normalised ([2]; measured here: p53 positive nuclei at 24 h, Library stock concentration: 278 uM) was 0.151% and the p53-positive nuclei, normalised ([2]; measured here: p53 positive nuclei at 24 h, Library stock concentration: 1.67 mM) was -0.156%. It also gave a p53-positive nuclei, normalised [2, 9] of -0.546% and a p53-positive nuclei, normalised [2, 10] of -0.0299%.
With `O=C(O)/C=C/CCCCCCCCC(=O)O` the nuclei count, normalised [1, 11] was 111%, the nuclei count, normalised [1, 12] was 107% and the p53-positive nuclei, normalised ([2]; concentration not given here) was 0.0752% (inactive). The p53-positive nuclei, normalised [2, 13] was 0.0107%.
In the case of `C=C1C(=O)OC(CCCCCCCC)C1C(=O)O` (stereo unspecified), the nuclei count, normalised ([1]; measured here: cell number at 24 h, Library stock concentration: 500 nM) was 115%, the nuclei count, normalised ([1]; measured here: cell number at 24 h, Library stock concentration: 1.5 uM) was 107% and the nuclei count, normalised ([1]; measured here: cell number at 24 h, Library stock concentration: 4.6 uM) was 111%. The nuclei count, normalised ([1]; measured here: cell number at 24 h, Library stock concentration: 13.7 uM) was 112%, the nuclei count, normalised ([1]; measured here: cell number at 24 h, Library stock concentration: 41 uM) was 108% and the nuclei count, normalised ([1]; measured here: cell number at 24 h, Library stock concentration: 123 uM) was 110%. It also gave a nuclei count, normalised ([1]; measured here: cell number at 24 h, Library stock concentration: 370 uM) of 116%, a nuclei count, normalised ([1]; measured here: cell number at 24 h, Library stock concentration: 1.111 mM) of 116% and a nuclei count, normalised ([1]; measured here: cell number at 24 h, Library stock concentration: 3.333 mM) of 114%. The nuclei count, normalised [1, 4] was 106%, the nuclei count, normalised ([1]; measured here: cell number at 48 h, Library stock concentration: 500 nM) was 112% and the nuclei count, normalised ([1]; measured here: cell number at 48 h, Library stock concentration: 1.5 uM) was 108%. For the same molecule, the nuclei count, normalised ([1]; measured here: cell number at 48 h, Library stock concentration: 4.6 uM) was 109%, the nuclei count, normalised ([1]; measured here: cell number at 48 h, Library stock concentration: 13.7 uM) was 110% and the nuclei count, normalised ([1]; measured here: cell number at 48 h, Library stock concentration: 41 uM) was 105%. The nuclei count, normalised ([1]; measured here: cell number at 48 h, Library stock concentration: 123 uM) was 108%, the nuclei count, normalised ([1]; measured here: cell number at 48 h, Library stock concentration: 370 uM) was 116% and the nuclei count, normalised ([1]; measured here: cell number at 48 h, Library stock concentration: 1.111 mM) was 114%. The nuclei count, normalised ([1]; measured here: cell number at 48 h, Library stock concentration: 3.333 mM) was 112%, the nuclei count, normalised [1, 6] was 107% and the p53-positive nuclei, normalised ([2]; Library stock concentration: 500 nM) was 0.247% (inactive). For the same molecule, the p53-positive nuclei, normalised ([2]; Library stock concentration: 1.5 uM) was -0.0382% (inactive), the p53-positive nuclei, normalised ([2]; Library stock concentration: 4.6 uM) was -0.0805% (inactive) and the p53-positive nuclei, normalised ([2]; Library stock concentration: 13.7 uM) was -0.0825% (inactive). For the same molecule, the p53-positive nuclei, normalised ([2]; Library stock concentration: 41 uM) was 0.00899% (inactive), the p53-positive nuclei, normalised ([2]; Library stock concentration: 123 uM) was -0.155% (inactive) and the p53-positive nuclei, normalised ([2]; Library stock concentration: 370 uM) was 0.0153% (inactive). For the same molecule, the p53-positive nuclei, normalised ([2]; Library stock concentration: 1.111 mM) was -0.0515% (inactive), the p53-positive nuclei, normalised ([2]; Library stock concentration: 3.333 mM) was 0.104% (inactive) and the p53-positive nuclei, normalised [2, 8] was 0.0835% (inactive). The p53-positive nuclei, normalised ([2]; measured here: p53 positive nuclei at 24 h, Library stock concentration: 500 nM) was -0.115%, the p53-positive nuclei, normalised ([2]; measured here: p53 positive nuclei at 24 h, Library stock concentration: 1.5 uM) was 0.12% and the p53-positive nuclei, normalised ([2]; measured here: p53 positive nuclei at 24 h, Library stock concentration: 4.6 uM) was -0.0584%. It also gave a p53-positive nuclei, normalised ([2]; measured here: p53 positive nuclei at 24 h, Library stock concentration: 13.7 uM) of -0.0585%, a p53-positive nuclei, normalised ([2]; measured here: p53 positive nuclei at 24 h, Library stock concentration: 41 uM) of 0.0028% and a p53-positive nuclei, normalised ([2]; measured here: p53 positive nuclei at 24 h, Library stock concentration: 123 uM) of -0.115%. The p53-positive nuclei, normalised ([2]; measured here: p53 positive nuclei at 24 h, Library stock concentration: 370 uM) was -0.0115%, the p53-positive nuclei, normalised ([2]; measured here: p53 positive nuclei at 24 h, Library stock concentration: 1.111 mM) was 0.0471% and the p53-positive nuclei, normalised ([2]; measured here: p53 positive nuclei at 24 h, Library stock concentration: 3.333 mM) was 0.103%. It also gave a p53-positive nuclei, normalised [2, 10] of -0.112%.
For `O=C(CCCCCCC(=O)Nc1ccccc1)NO`, the nuclei count, normalised ([1]; measured here: cell number at 24 h, Library stock concentration: 80 uM) was 112%, the nuclei count, normalised ([1]; measured here: cell number at 24 h, Library stock concentration: 400 uM) was 108% and 112% and the nuclei count, normalised ([1]; measured here: cell number at 24 h, Library stock concentration: 2 mM) was 91.7% and 119%. For the same molecule, the nuclei count, normalised [1, 3] was 78.1%, the nuclei count, normalised [1, 4] was 48.6% and 60.7% and the nuclei count, normalised [1, 11] was 97.6%. For the same molecule, the nuclei count, normalised ([1]; measured here: cell number at 48 h, Library stock concentration: 80 uM) was 108% and 95.5%, the nuclei count, normalised ([1]; measured here: cell number at 48 h, Library stock concentration: 400 uM) was 95.7% and 94.9% and the nuclei count, normalised ([1]; measured here: cell number at 48 h, Library stock concentration: 2 mM) was 94.4% and 101%. For the same molecule, the nuclei count, normalised [1, 5] was 74.5%, the nuclei count, normalised [1, 6] was 30.2% and 39.7% and the nuclei count, normalised [1, 12] was 95.7%. For the same molecule, the p53-positive nuclei, normalised ([2]; Library stock concentration: 80 uM) was 0.114% (inactive) and -0.578% (inactive), the p53-positive nuclei, normalised ([2]; Library stock concentration: 400 uM) was -0.0686% (inactive) and -0.456% (inactive) and the p53-positive nuclei, normalised ([2]; Library stock concentration: 2 mM) was 1.4% (inactive) and -0.595% (inactive). For the same molecule, the p53-positive nuclei, normalised [2, 7] was 4.65% (inactive), the p53-positive nuclei, normalised [2, 8] was 53.5% (active) and 27.2% (inactive) and the p53-positive nuclei, normalised ([2]; concentration not given here) was 0.0822% (inactive). For the same molecule, the p53-positive nuclei, normalised ([2]; measured here: p53 positive nuclei at 24 h, Library stock concentration: 80 uM) was 0.178% and -0.162%, the p53-positive nuclei, normalised ([2]; measured here: p53 positive nuclei at 24 h, Library stock concentration: 400 uM) was -0.0144% and -0.0685% and the p53-positive nuclei, normalised ([2]; measured here: p53 positive nuclei at 24 h, Library stock concentration: 2 mM) was 2.42% and 0.0577%. For the same molecule, the p53-positive nuclei, normalised [2, 9] was 8.5%, the p53-positive nuclei, normalised [2, 10] was 65.2% and 32.1% and the p53-positive nuclei, normalised [2, 13] was 0.00812%.
In the case of `Nc1ccccc1NC(=O)CCCCCCC(=O)Nc1ccccc1`, the nuclei count, normalised [1, 11] was 102%, the nuclei count, normalised [1, 12] was 99.7% and the p53-positive nuclei, normalised ([2]; concentration not given here) was -0.185% (inactive). For the same molecule, the p53-positive nuclei, normalised [2, 13] was -0.135%.
With `Cc1ccc(NC(=O)CCCCCC(=O)Nc2ccccc2N)cc1` the nuclei count, normalised [1, 11] was 111%, the nuclei count, normalised [1, 12] was 104% and the p53-positive nuclei, normalised ([2]; concentration not given here) was -0.139% (inactive). The p53-positive nuclei, normalised [2, 13] was -0.0721%.
